Measurements reported in PubChem BioAssay (NCATS).
Records with an inconclusive call do not appear. Activity calls are given as the source filed them. The call rests on the fitted dose curve; in most records, active means well fitted curve in the direction sought with a large enough effect; inconclusive means small, poorly fitted or top-dose-only effect, or another doubt; inactive means no such curve, though single readings can be large; an effect the other way counts as inactive or inconclusive.

Columns and labels:
[1] = target: Ferritin light chain (Equus caballus) (UniProt P02791); experiment: qHTS Validation Assay for Identification of Novel General Anesthetics (AID 2323); further: series mostly up to about 77 µM
Method in brief: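 Normalized fluorescence response, scaled between free 1-AMA and 1-AMA/apoferritin complex, fitted to a four-parameter Hill equation for concentration-effect values. Binding mix: 10 uM horse-spleen apoferritin, 50% saturated 1-AMA in PBS; read 380/535 nm after 10 min.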

[2] = target: ATP-dependent DNA helicase Q1 (Homo sapiens) (UniProt P46063); experiment: qHTS Validation Assay for Inhibitors of RecQ-Like Dna Helicase 1 (RECQ1) (AID 2353)
Method in brief: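 RECQ1T1 50 nM; forked duplex (20 bp + 30-nt ss tails) 200 nM, ATP 2 mM final; pH 8.0, 2 mM MgCl2, 2.5 ug/ml poly(dI-dC); 15 min compound preincubation; discontinuous kinetic read over 2 h at RT.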

[3] = Cytometric Cell-Based qHTS for Inhibitors of the mTORC1 Signaling Pathway in MEF (Tsc2-/-, p53-/-) Cells (AID 2660);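 further: Tsc2 and p53 null MEFs carrying empty vector with compound for 24 h; percent of cells above a phospho-rpS6 to PI ratio cutoff in each well; series mostly up to about 38 µM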
Method in brief: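 Cells are plated, treated with compound for 24 hrs at 37 degree Celsius, then fixed, blocked and immunostained for phospho-rpS6 Ser235/236. Propidium iodide counterstain follows. Per-well % positive cells is derived from the PI-normalized phospho-S6 signal.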

[4] = High Content Imaging Cell-Based qHTS for Inhibitors of the mTORC1 Signaling Pathway in MEF (Tsc2-/-, p53-/-) Cells (AID 2666);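 further: percent of cells scored positive for phospho-rpS6 Ser235/236 immunostaining by imaging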
Method in brief: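 Tsc2-/-, p53-/- MEFs (empty-vector stable) grown in DMEM + 10% FBS were exposed to compounds for 24 hrs at 37 degree Celsius, fixed, and stained with Alexa-488 anti-phospho-rpS6 Ser235/236 plus Hoechst. Imaging gave the percentage of positive cells per well.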

[5] = High Content Imaging Cell-Based qHTS for Inhibitors of the mTORC1 Signaling Pathway in MEF Cells (AID 2667);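 further: Tsc2-/- p53-/- MEFs stably re-expressing wild-type Tsc2 exposed 24 h; series mostly up to about 38 µM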
Method in brief: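 Tsc2-/-, p53-/- MEFs stably re-expressing WT Tsc2, grown in DMEM + 10% FBS, were treated with compounds for 24 hrs at 37 degree Celsius, fixed, and stained with Alexa-488 phospho-rpS6 Ser235/236 antibody plus Hoechst; results given as % positive cells.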

[6] = Validation screen for small molecules that induce DNA re-replication in MCF 10A normal breast cells (AID 463097); further: nearly all actives have a fitted effect of over 60% in size
Method in brief: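 Following 48 hr compound incubation (37 C, 5% CO2), MCF 10A cells receive Hoechst for 40 min at 37 C. Nuclei are then scanned (excitation 405 nm, emission 500-530 nm) for total fluorescence intensity.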

[7] = Cytometry Cell-Based qHTS for Inhibitors of the mTORC1 Signaling Pathway in MEF cells (AID 2668);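 further: Tsc2-/- p53-/- mouse embryonic fibroblasts stably re-expressing wild-type Tsc2; percent cells positive for phospho-rpS6 Ser235/236 relative to propidium iodide stain; series mostly up to about 38 µM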
Method in brief: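 In MEFs grown in DMEM + 10% FBS, a 24 hrs compound exposure preceded imaging of phospho-rpS6 Ser235/236 by laser-scanning cytometry.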

Measured: Potency

Sequence of ATP-dependent DNA helicase Q1 (Homo sapiens) (P46063 whole entry, looked up): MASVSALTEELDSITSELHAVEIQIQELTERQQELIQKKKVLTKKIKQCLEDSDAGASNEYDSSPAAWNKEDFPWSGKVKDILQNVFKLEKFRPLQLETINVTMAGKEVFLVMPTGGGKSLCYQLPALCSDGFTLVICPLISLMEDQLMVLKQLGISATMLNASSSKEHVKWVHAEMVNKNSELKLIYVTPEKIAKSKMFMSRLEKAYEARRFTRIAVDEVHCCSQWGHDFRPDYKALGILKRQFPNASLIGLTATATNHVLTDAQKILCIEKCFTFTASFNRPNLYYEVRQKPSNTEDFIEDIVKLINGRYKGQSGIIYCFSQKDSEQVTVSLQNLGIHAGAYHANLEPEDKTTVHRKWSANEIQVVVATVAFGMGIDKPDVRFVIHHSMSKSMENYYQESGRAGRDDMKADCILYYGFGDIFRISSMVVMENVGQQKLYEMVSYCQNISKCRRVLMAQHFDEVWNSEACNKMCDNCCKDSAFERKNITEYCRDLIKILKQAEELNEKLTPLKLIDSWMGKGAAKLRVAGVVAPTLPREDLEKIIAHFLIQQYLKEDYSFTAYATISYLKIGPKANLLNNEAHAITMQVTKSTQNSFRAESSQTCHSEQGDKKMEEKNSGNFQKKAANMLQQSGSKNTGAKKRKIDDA
Sequence of Ferritin light chain (Equus caballus) (P02791 2-175 limits assumed): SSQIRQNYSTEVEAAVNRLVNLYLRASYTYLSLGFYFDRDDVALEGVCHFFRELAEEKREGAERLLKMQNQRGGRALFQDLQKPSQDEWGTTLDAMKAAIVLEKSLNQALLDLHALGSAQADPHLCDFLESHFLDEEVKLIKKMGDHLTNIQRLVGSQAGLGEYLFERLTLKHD

c1ccc(-c2ccccn2)nc1
not listed: [7]
inactive: all other assays above

C=CC(N)CCC(=O)O (configuration not stated)
inactive: all assays above

CN1CCc2cc(NC(=O)Nc3cccnc3)ccc21
not listed: [7]
inactive: all other assays above

Fc1cccc(/C=N/N=C/c2cccc(F)c2)c1
inactive: all assays above

O=C(O)CC1CCCc2ccccc2C1O (configuration not stated)
inactive: all assays above

CN1C2CCC1CC(OC(=O)C(O)c1ccccc1)C2 (configuration not stated)
inactive: all assays above

Cc1cc(NC(=O)Nc2ccc3c(ccn3C)c2)sn1
inactive: all assays above

Ic1ccc(N2CCN(Cc3c[nH]c4ncccc34)CC2)cc1
not listed: [6]
inactive: all other assays above

CN1CCc2cc(O)c(O)cc2C(c2ccccc2)C1 (configuration not stated)
not listed: [5] | [7]
inactive: all other assays above

O=C(O)CNC(=O)C(CS)Cc1ccccc1 (configuration not stated)
not listed: [7]
inactive: all other assays above

COc1cc2c(CCNC(C)=O)c[nH]c2cc1Cl
inactive: all assays above

CCCN(CC1CC1)c1nc(C)nc(Nc2c(Cl)cc(Cl)cc2Cl)c1Cl
not listed: [6]
inactive: all other assays above

O=C(O)CCCC[C@@H]1CCSS1
inactive: all assays above

CC(C)NC[C@H](O)COc1cccc2[nH]ccc12
inactive: all assays above

Cc1ccccc1CNc1ncnc2c1ncn2C1OC(CO)C(O)C1O (configuration not stated)
not listed: [6]
inactive: all other assays above
